These results are taken from PubChem BioAssay.

Unmarked numbers belong to inactive results. Calls of active or inactive are those of the source. How the calls were made is not given here.

A short description of the test: chitosan synthesis blockers in C. neoformans – flow cytometry, Cibacron Brilliant Red staining (AID 1347148).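 Further: compound exposure lasted three days at 37 degrees C.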 The conditions noted are these: Cryptococcus neoformans chitosan, active compounds read low; at 10 µM unless noted. On the technique in general: In flow cytometry, cells or beads pass a laser one at a time.
Take `CCN1C[C@]2(COC)C(O)C[C@H](OC)[C@]34C1[C@H]([C@H](OC)[C@H]23)[C@]1(OC(C)=O)[C@H]2[C@@H](OC(=O)c3ccccc3)[C@@](O)(C[C@H]24)[C@@H](OC)[C@@H]1O` (some centres not stated): the fold fluorescence is 4.31 [at 77.4 µM].
On to `OC[C@@H]1O[C@H](n2cnc3cc(Cl)c(Cl)cc32)C(O)[C@@H]1O` (some centres not stated), for which the fold fluorescence is 3.08 [at 156.7 µM].
For the compound `CC(CCC(=O)O)CC(C)CC(C)C(=O)/C=C(\O)C(C)CC(C)C/C=C/C(C)C(O)C(C)C(O)CC1CCC(C)(C2CCC(C)(C(C)O)O2)O1` (configuration not stated), the fold fluorescence was 5.45 [at 70.5 µM].
The figure for `C=C1C(=O)O[C@H]2C[C@H](C)[C@H]3C=CC(=O)[C@]3(C)[C@H](O)[C@@H]12` is 9.09 [at 190.6 µM]; for `CC1(C)[C@@H](O)C[C@H]2[C@](C)(O)[C@@H]3CCC4[C@@H](O)[C@@]3(C[C@@H](O)[C@@]21O)C[C@@]4(C)O` it is 2.34 [at 135 µM] (active).
To `CCCC[C@H](C)[C@H](OC(=O)C[C@H](CC(=O)O)C(=O)O)[C@@H](C[C@H](C)C[C@@H](O)CCCC[C@H](O)C[C@@H](O)[C@@H](C)N)OC(=O)C[C@@H](CC(=O)O)C(=O)O` belongs 2.99 [at 69.3 µM]; to `CNc1ccc2oc(C[C@H]3OC4(CC[C@H]3C)O[C@@H](C(C)C(=O)c3ccc[nH]3)[C@@H](C)C[C@@H]4C)nc2c1C(=O)O` (some centres not stated), 5.79 [at 95.5 µM]; to `COC1=CC(=O)O[C@H](/C=C/c2ccccc2)C1`, 3.69 [at 217.1 µM].
On to `C=C1[C@@H](O)C2O[C@@]3(CCC2O[C@@H]1C(O)C[C@H](C)C1O[C@@]2(CCCCO2)CC[C@H]1C)CC[C@@H](/C=C/[C@@H](C)[C@@H]1CC(C)=C[C@@]2(O[C@H](C[C@@](C)(O)C(=O)O)CCC2O)O1)O3` (some centres not stated), for which the fold fluorescence is 14.3 [at 6.2 µM].
For `CN1C(=O)[C@@]23CC4=CC=C[C@@H](O)[C@@H]4N2C(=O)[C@]1(CO)SS3`, the fold fluorescence was 7.1 [at 153.2 µM].
In the case of `C#CCN(C)[C@@H](C)Cc1ccccc1`, the fold fluorescence was 5.04 [at 267 µM].
Take `CC(C)[C@@H]1NC(=O)[C@H](C(C)C)OC(=O)[C@@H](C(C)C)NC(=O)[C@@H](C)OC(=O)[C@@H](C(C)C)NC(=O)[C@H](C(C)C)OC(=O)[C@@H](C(C)C)NC(=O)[C@@H](C)OC(=O)[C@H](C(C)C)NC(=O)[C@H](C(C)C)OC(=O)[C@H](C(C)C)NC(=O)[C@H](C)OC1=O`: the fold fluorescence is 7.5 [at 45 µM].
Take `COc1ccc(C(=O)OC2CCC3(C)C4CCC5C6(O)CC(O)C7(O)C(CN8CC(C)CCC8C7(C)O)C6(O)CC53OC24O)cc1OC` (configuration not stated): the fold fluorescence was 11.6 [at 74.2 µM].
As to `O[C@@H]1[C@@H](O)[C@H](O)CN2CC[C@@H](O)[C@@H]12`, the fold fluorescence was 5.17 [at 264.3 µM].
As for `CCNC(=O)[C@@H]1O[C@H](n2cnc3c(N)ncnc32)C(O)[C@@H]1O` (some centres not stated), the fold fluorescence was 4.97 [at 162.2 µM].
Consider `CC(C)NC[C@H](O)c1ccc(N)c(C#N)c1`, for which the fold fluorescence was 4.74 [at 228 µM].
Take `O[C@@H]1[C@@H]2[C@@H](O)CCCN2C[C@@H]1O`: the fold fluorescence is 5.36 [at 288.7 µM].
As for `N[C@H]1CCc2cc(O)c(O)cc2C1`, the fold fluorescence is 4.25 [at 279 µM].
As for `O=C1CS[C@@H](c2ccccc2Cl)c2cc(Cl)ccc2N1`, the fold fluorescence is 10.4 [at 154.2 µM].
On to `C/C1=C/C(=O)O[C@H]2C[C@H](CC[C@@H](C)/C=C\CC1)O[C@](O)([C@H]1CSC(=O)N1)C2`, for which the fold fluorescence is 6.99 [at 126.4 µM].
On to `CCCCCCCCCCCCCC(=O)O[C@H]1[C@H](C)[C@]2(O)[C@H](C=C(CO)C[C@@]3(O)C(=O)C(C)=C[C@H]23)[C@H]2C(C)(C)[C@@]12OC(C)=O`, for which the fold fluorescence was 4.29 [at 81.1 µM].
As for `CCCCCCCCCCCCCCCC(=O)OC[C@@H](COP(=O)([O-])OCC[N+](C)(C)C)OC(C)=O`, the fold fluorescence was 4.75.
Consider `CC(C)[C@@]1(O)[C@H](OC(=O)c2ccc[nH]2)[C@]2(O)[C@]3(C)C[C@@]4(O)O[C@]5([C@@H](O)[C@H](C)CC[C@@]35O)[C@]2(O)[C@@]41C`, for which the fold fluorescence is 3.48 [at 101.3 µM].
Consider `CCCCCCCCCCCCCCCCOC[C@H](O)COP(=O)([O-])OCC[N+](C)(C)C`, for which the fold fluorescence is 3.83.
Take `CC(=O)NC1C(OC2OC(CC(O)C3OC(n4ccc(=O)[nH]c4=O)C(O)C3O)C(O)C(O)C2NC(=O)/C=C\CC(C)C)OC(CO)C(O)C1O` (configuration not stated): the fold fluorescence is 7.24 [at 69.6 µM].
Take `C=C(C)[C@@H]1O[C@@H]2CC[C@]3(C)[C@](O)(CC[C@@H]4[C@H]5OC(C)(C)[C@@H]6C[C@H]7C(=C)Cc8c(Cl)cc9[nH]c(c5c9c8[C@]76O)[C@]43C)[C@@]23O[C@H]3[C@@H]1O`: the fold fluorescence was 6.21 [at 78.8 µM].
Turning to `COC(=O)[C@]1(O)C[C@@H]2O[C@@]1(C)n1c3ccccc3c3c4c(c5c6ccccc6n2c5c31)C(=O)NC4`, the fold fluorescence is 6.41 [at 10.7 µM].
